The whole screen tested about 1,200 compounds, of which about 110 (9.2%) were called active. Roughly 8% stayed inconclusive and do not appear here.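 The calls were made as follows: active = pathway reporter half-maximal dose under half the control reporter's, or control reporter unaffected while pathway reporter is inhibited; inconclusive = either signal flat at 30 to 70% inhibition or poorly fitted; inactive = the rest.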 Only a sample is shown. Entries with a potency or affinity are not part of this list.

The test in a line: LMP1 TES1 pathway selectivity over dsRED control – imaging, HEK293T, dual-color eGFP/dsRED, cherry-picks, selectivity assay for LMP1 NF-kB inhibitor project, dose response (AID 588398). As to conditions: 48 h; HEK293T Tet-On dsRED counter-screen channel, at 19.5 µM (top of the series).
Take `CCOC(=O)C1=C(C)N(C)C(=O)NC1c1ccccc1OC` (stereo unspecified): the call was inactive.
For `O=C(Nc1cc(S(=O)(=O)N2CCOCC2)ccc1Cl)c1ccncc1` the value was “inactive”; for `O=C1C2CCCN2c2ccc(S(=O)(=O)N3CCOCC3)cc2N1Cc1ccccc1F` (stereo unspecified), “inactive”; for `CCn1nc(C(=O)Nc2nc(-c3ccccn3)cs2)c2ccccc2c1=O`, “inactive”.
For `COc1ccc(C2CC(C(F)(F)F)n3ncc(C(=O)NCc4cccnc4)c3N2)cc1OC` (stereo unspecified) the value was “inactive”; for `C=CCN=C1NN=C(c2cc(C)n(CCOC)c2C)CS1`, “inactive”; for `Cc1cccc(C)c1NC(=O)CN(C)CC(=O)Nc1ccccc1Oc1ccccc1`, “inactive”.
For `Cc1sc2nc(SCC(=O)OC(C)C)n(C)c(=O)c2c1C` the value was “inactive”; for `O=C(c1ccc(Cl)cc1)N1CCN(CCOc2ccccc2)CC1`, “inactive”.
With `Cc1cccc(Cn2cc(SCC(=O)Nc3nccs3)c3ccccc32)c1`, the call was inactive.
For `O=C(CSc1nc2ccccc2c(=O)n1CCCN1CCOCC1)Nc1ccc(Br)cc1` the value was “inactive”; for `O=C(Cn1cc(CNC(=O)C2CCCCC2)nn1)Nc1cc(C(F)(F)F)ccc1Cl`, “inactive”; for `COc1ccc(NC(=O)c2cc3ccccc3oc2=O)cc1`, “inactive”.
For `COc1ccc(C(=O)Nc2cccc(C(=O)N/N=C/c3ccc(OC)cc3OC)c2)cc1` the value was “inactive”; for `COc1cc(NC(=S)N2CCN(CCO)CC2)cc(OC)c1`, “inactive”.
In the case of `CCCc1nc(SCC(=O)NCc2ccco2)c2c(=O)n(C)c(=O)n(C)c2n1` it was “inactive”.
On to `Oc1c(N=NC(=S)Nc2ccccc2F)c2ccccc2n1Cc1ccccc1F`, for which the call was inactive.
In the case of `O=C1C=Cc2cccc3ccc(O)c1c23` it was “inactive”.
For `COc1ccc(OC)c(CCNC(=O)CCn2nc(C)c3c(C)n(-c4ccccc4)nc3c2=O)c1` the value was “inactive”; for `O=C(O)CN1C(=O)/C(=C\c2ccccc2OCc2ccc(Cl)cc2Cl)SC1=S`, “inactive”.
For `CC1S/C(=C(\C#N)C(=O)NCc2ccco2)N(Cc2ccco2)C1=O` (stereo unspecified) the value was “inactive”; for `O=C(CCCN1C(=O)/C(=C/c2ccccc2Cl)SC1=S)NNC(=O)c1ccccc1Cl`, “inactive”.
For the molecule `COc1cc(/C=C2/SC(=S)N(Cc3ccccc3)C2=O)ccc1OCC(=O)O`, the molecule was called inactive.
For `Cc1ccc(C2=C/C(=C\c3cccnc3)C(=O)O2)cc1`, the call was inactive.
As to `CCc1ccc(/C=C2\SC(=S)N(CCCC(=O)NC3=NCCS3)C2=O)cc1`, the outcome was inactive.
For `CCCC(C)NC(C)C(=O)NC1CCCC1` (stereo unspecified) the value was “inactive”.
For `COc1ccc(C(=O)Nn2c(SCC(=O)NCc3ccco3)nc3ccccc3c2=O)cc1` the value was “inactive”.
`O=C(Nc1ccc(Br)cc1)C1CC(O)CN1C(=O)OCc1ccccc1` (stereo unspecified): the outcome was inactive.
In the case of `CCOc1ccc(NC(=O)CCc2nnc3ccc(N4CCC5(CC4)OCCO5)nn23)cc1` it was “inactive”.
For `COc1ccc(N2CCN(c3ncnc4c3[nH]c3ccccc34)CC2)cc1` the value was “inactive”; for `CC1(C)CN(Cc2ccccc2)C(=O)[C@H]1CC(=O)Nc1ccccc1`, “inactive”.
For `CC(=O)c1ccccc1OCC(=O)Nc1cccc(S(=O)(=O)N2CCCC2)c1` the value was “inactive”; for `Cc1ccc(C(=O)Nc2cccc(C(F)(F)F)c2)cc1Nc1ncnc2nc[nH]c12`, “inactive”; for `CC(=O)Nc1ccc(C=NNc2nnc(NN=Cc3ccc(NC(C)=O)cc3)c3ccccc23)cc1`, “inactive”.
As to `Cc1ccnc(NC(=O)c2cccc(NC(=O)c3ccc(Cl)c(Cl)c3)c2)c1`, the molecule was classed as inactive.
As to `COc1ccc(NC(=O)COC(=O)/C=C/c2ccc(OC)c(S(=O)(=O)N3CCOCC3)c2)cc1`, the call was inactive.
In the case of `COc1ccc(C=C2CS(=O)(=O)CC(=Cc3ccc(OC)cc3)C2=O)cc1` it was “inactive”.
In the case of `COC(=O)[C@@]1(Cc2ccccc2)[C@H]2C(=O)N(Cc3ccccc3)C(=O)[C@H]2[C@H]2CN=C(SCc3ccc(Cl)cc3)N21` it was “inactive”; in that of `CCOc1ccc(NC(=S)N=Nc2c(O)[nH]c3ccccc23)cc1`, “inactive”; in that of `CC(NC(=O)CNC(=O)OCc1ccccc1)C(=O)N1CC(O)CC1C(=O)OCc1ccccc1` (stereo unspecified), “inactive”.
`CCN1CCN(Cc2ccc(NC(=O)c3ccc(C)c(NC(=O)c4cccc5[nH]ccc45)c3)cc2C(F)(F)F)CC1`: the call was inactive.
In the case of `Cc1ccc(C)c(Cn2c(O)c(N=NC(=S)Nc3ccccc3F)c3ccccc32)c1` it was “inactive”.
For `COc1cc(OC)cc(-c2cc3nc(C)c(CCC(=O)O)c(C)n3n2)c1` the value was “inactive”.
For `O=C(C[n+]1ccccc1)N/N=C/c1ccc(O)cc1` the value was “inactive”.
On to `C#CCN(C[C@@H]1[C@@H](OC(=O)NCc2ccccc2F)[C@@H](OC(=O)NCc2ccccc2F)Cn2c(=O)ccc(=O)n21)S(=O)(=O)c1ccc(C)cc1`, for which the result was inactive.
In the case of `Cc1ccc(-n2c(=O)c3c(c4cc(C)ccc4n3C)n(CC(=O)NCC3CCCO3)c2=O)cc1` (stereo unspecified) it was “inactive”; in that of `Cc1ccnc(NC(=O)c2ccc(OCC3CCCO3)cc2)c1` (stereo unspecified), “inactive”.
In the case of `CCOc1ccc(C(=O)NC(=S)N(Cc2ccccc2)Cc2ccccc2)cc1` it was “inactive”; in that of `O=C(Nc1cc(Cl)ccc1Cl)C1Cc2ccccc2O/C1=N\O` (stereo unspecified), “inactive”.
For `CCOC(=O)c1sc2nc(C)nc(NCc3ccccc3)c2c1C` the value was “inactive”; for `COc1ccc(CN2C(=O)c3cccnc3C2Nc2cc(Cl)ccc2OC)cc1` (stereo unspecified), “inactive”.
For `CCC(=O)NC(c1ccc(C)cc1)c1cc(Cl)c2cccnc2c1O` (stereo unspecified), the outcome was inactive.
In the case of `CCC(=O)NC(c1cc(Cl)c2cccnc2c1O)C1CC1` (stereo unspecified) it was “inactive”; in that of `CC(=O)NC(c1ccc(Cl)cc1Cl)c1ccc2cccnc2c1O` (stereo unspecified), “inactive”.
Turning to `CN(C)S(=O)(=O)c1ccc(Cl)c(C(=O)NCCNC(=O)c2cc(S(=O)(=O)N(C)C)ccc2Cl)c1`, the result was inactive.
With `CCNc1nc(CN2CCOCC2)nc2sc3c(c12)CCC3`, the result was inactive.
For `Cc1nn(-c2ccccc2)c(Cl)c1C(=O)N1CCN(c2ncnc3c2cnn3-c2ccccc2)CC1` the value was “inactive”; for `O=c1nc(N/N=C/C=C/c2ccccc2)cn[nH]1`, “inactive”.
For `CN(CCNC(=O)C1CCN(S(=O)(=O)N2CCOCC2)CC1)CCc1ccccc1` the value was “inactive”; for `O=C(N/N=C/c1cc2c3c(c1O)CCCN3CCC2)c1ccccc1O`, “inactive”; for `CCOC(=O)C1CCN(S(=O)(=O)Cc2ccccc2)C1=O` (stereo unspecified), “inactive”.
In the case of `CCOC(=O)CCSc1nc(N2CCOCC2)c2c(c1C#N)CC(C)(C)OC2` it was “inactive”.
For `COc1ccc(C=NNc2nc3ccccc3s2)cc1`, the outcome was inactive.
For `C(=Cc1nc2ccccc2o1)c1ccc2c(c1)OCO2` the value was “inactive”; for `c1ccn2cc(-c3ccc4c(c3)OCCO4)nc2c1`, “inactive”.
As for `CC1CCN(CCOc2ccc(C(=O)c3ccccc3)cc2)CC1`, the molecule was classed as inactive.
With `CCC(C)[C@H](NC(=O)NCc1cccnc1)C(=O)OC` (stereo partly specified), the molecule was called inactive.
In the case of `Cc1cc(C(=O)COc2cccnc2[N+](=O)[O-])c(C)n1-c1ccccc1F` it was “inactive”; in that of `CCOc1ccc(Nc2ncnc3ccc([N+](=O)[O-])cc23)cc1`, “inactive”; in that of `O=C1CCCCC1Sc1nnc(-c2ccc3c(c2)OCO3)o1` (stereo unspecified), “inactive”.
Turning to `C=CCn1c(=O)/c(=C/c2ccc(Cl)cc2)s/c1=C(\C#N)c1nnc2n1CCCCC2`, the molecule was classed as inactive.
On to `Cc1ccc(OCC(=O)NNC(=S)NC(=O)C2CCCCC2)c(C)c1`, for which the result was inactive.
Take `Cc1cc(NC(=O)c2ccc(C)s2)n(-c2nc3ccccc3[nH]2)n1`: the molecule was classed as inactive.
For `COc1ccc(OC)c(NC(=O)COC(=O)COc2ccc(Nc3ccccc3)cc2)c1` the value was “inactive”.
For `C(=Cc1cnc2ccccc2n1)c1ccc2c(c1)OCO2` the value was “inactive”; for `CCOc1ccc(NC(=O)c2ccc(N3CC4CC(C3)c3cccc(=O)n3C4)c(NC(=O)c3cccnc3)c2)cc1` (stereo unspecified), “inactive”; for `COc1ccc(N2C(=O)C(Cl)=C(NCc3ccccc3)C2=O)cc1`, “inactive”.
`CCOc1ccccc1/C=C/c1onc(C)c1S(=O)(=O)N1CCC(C(=O)N(CC)CC)CC1`: the molecule was called inactive.
On to `Cc1ccc(S(=O)(=O)N2CCN(C(=O)COC(=O)COc3ccc(Cl)cc3)CC2)c(C)c1`, for which the call was inactive.
In the case of `CCOC(=O)N1CCC(NC(=O)C2CCCN(Cc3nc(-c4cccc(Cl)c4)oc3C)C2)CC1` (stereo unspecified) it was “inactive”; in that of `COc1ccc(S(=O)(=O)N2CCCCCC2)cc1C(=O)OCc1cccc(OC)c1OC`, “inactive”; in that of `Fc1cccc(Cl)c1/C=N/n1c(-c2cccnc2)n[nH]c1=S`, “inactive”.
Regarding `CC(=O)c1cccc(NC(=O)Nc2ccc(C(=O)N3CCOCC3)cc2)c1`, the result was inactive.
`O=C(c1ccccc1Br)N1CCN(Cc2ccc3c(c2)OCO3)CC1`: the call was inactive.
As to `CC(=O)NC(c1ccc(Cl)cc1)c1ccc2cccnc2c1O` (stereo unspecified), the molecule was called inactive.
In the case of `CCC(=O)NC(c1ccc(Cl)cc1Cl)c1ccc2cccnc2c1O` (stereo unspecified), the outcome was inactive.
In the case of `Cc1ccc2[nH]c3c(c2c1)CCCC3NC(=O)CCl` (stereo unspecified) it was “inactive”; in that of `Cc1cccc(-n2c(O)c(C=Nc3c(C)n(C)n(-c4ccccc4)c3=O)c3ccccc3c2=O)n1`, “inactive”; in that of `CC(=O)OC1CCC2(C)C(CCC3C4CC=C(C(C)=O)C4(C)OC(=O)CC32)C1` (stereo unspecified), “inactive”.
In the case of `O=C1NC(=O)/C(=C\c2ccc(OCc3cccc(C(=O)O)c3)c(Cl)c2)N1` it was “inactive”; in that of `CN1CCN(C(=O)C2=C[C@@H](C(C)(C)C)C[C@@H](OCc3ccc(CO)cc3)O2)CC1`, “inactive”.
With `COc1ccc(N2CCN(CCNC(=O)CCCn3c(=O)[nH]c4cc(Cl)ccc4c3=O)CC2)cc1`, the outcome was inactive.
For `CCn1c(SC(C)C)nnc1-c1c[nH]c2ccccc12` the value was “inactive”; for `CCn1c2ccccc2c2cc(/C=N/NC(=O)c3cc(O)cc(O)c3)ccc21`, “inactive”; for `CCn1c2ccccc2c2cc(/C=N/NC(=O)c3ccncc3)ccc21`, “inactive”.
In the case of `CC1CC(C)C(=O)C(C(CC2CC(=O)NC(=O)C2)OC(=O)CC(=O)c2ccccc2)C1` (stereo unspecified) it was “inactive”.
For `COc1cc(C(c2sc3nc(C)nn3c2O)N2CCc3ccccc3C2)cc(OC)c1OC` (stereo unspecified) the value was “inactive”; for `CCOc1ccccc1NC(=O)Cn1c(=O)sc2ccccc21`, “inactive”.
For `CCOc1cc(Br)cc(/C=N/NC(=O)c2cccnc2)c1O`, the outcome was inactive.
For `O=C(NC(c1ccc(Cl)cc1)c1cc(Cl)c2cccnc2c1O)c1cccnc1` (stereo unspecified) the value was “inactive”; for `Cc1cc(N2CCOCC2)c2c(N)c(Br)cc(C)c2n1`, “inactive”.
